High-throughput results: PubChem BioAssay, National Center for Advancing Translational Sciences (NCATS)
BAZ2B block: inhibitors of human BAZ2B bromodomain. 4.4% of 360,000 active. Q9UIF8. AlphaScreen BAZ2B-H3K14Ac peptide displacement. Potency, µM (top dose mostly 114 µM), inactives show at the highest dose activity change, negative = inhibition, most hits filed as inhibitors; further: on the % scale 0 is the no-effect control and ±100 the full control effect; nearly all actives have a fitted effect of over 60% in size
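Inhibition is scored as reduced AlphaScreen emission. The BAZ2B/b-H3(5-23)K14Ac complex (50 nM each) in PBS pH 7.4, 0.01% Tween-20 meets compound (up to 110 uM) for 30 min at RT before bead addition.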
Sfp PPTase inh: Sfp phosphopantetheinyl transferase inhibition | Q9F4F7 | Biochemical Sfp PPTase activity, qHTS | Potency, µM, for inactives: largest response in the series, negative = inhibition, hits mostly inhibitors | 3.5% of 310,000 active;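 further: the enzyme is Sfp with the accession as filed and its product quenches rhodamine fluorescence; 0% = enzyme reaction without inhibitor and -100% = no enzyme wells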
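Step 1, compound plus 15 nM Sfp-PPTase, 15 min, room temperature. Step 2, add rhodamine-CoA (5 uM) and BHQ-2-YbbR (12.5 uM). Step 3, read 525/598 nm fluorescence at 0 and 30 min.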
L3MBTL1 inh: L3MBTL1 (human) inhibition | Q9Y468 | AlphaScreen L3MBTL1–H3K9me1 peptide binding | Potency, µM (series often up to 57.1 µM), for inactives: at the highest dose activity, negative = inhibition, hits mostly inhibitors | 0.66% of 230,000 active | AID 485360; further: on the % scale 0 is the no-effect control and ±100 the full control effect; nearly all actives have a fitted effect of over 60% in size
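AlphaScreen proximity signal between nickel-chelate acceptor and streptavidin donor beads (final 10 ug/mL) reports binding of 50 nM L3MBTL1 to 75 nM biotin-H3 K9me1 peptide; complex incubated with compounds 30 min at room temperature; cefsulodin titration as control.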
G9a block: inhibitors of human histone lysine methyltransferase G9a; Q96KQ7; G9a H3K9 monomethylation, AlphaScreen, 2 h; Potency, µM (titrated, usually from 102 µM), inactives show at the highest dose activity, negative = inhibition, most hits filed as inhibitors; AID 504332; 8.8% of 350,000 active; further: on the % scale 0 is the no-effect control and ±100 the full control effect; nearly all actives have a fitted effect of over 75% in size
Target sequence (Q96KQ7 913-1193 limits assumed): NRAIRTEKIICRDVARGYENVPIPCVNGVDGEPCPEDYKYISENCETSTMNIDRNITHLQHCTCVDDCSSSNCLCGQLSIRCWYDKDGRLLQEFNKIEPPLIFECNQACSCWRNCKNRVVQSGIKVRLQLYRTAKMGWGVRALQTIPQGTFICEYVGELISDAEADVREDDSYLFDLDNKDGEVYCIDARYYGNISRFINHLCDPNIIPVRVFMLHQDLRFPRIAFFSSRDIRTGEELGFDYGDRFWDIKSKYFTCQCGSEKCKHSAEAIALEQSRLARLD
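Step 1: enzyme (final 20 nM) with compound, 15 min RT. Step 2: substrate peptide 500 nM and SAM 20 uM, 2 h RT. Step 3: anti-H3K9me1 antibody and AlphaScreen beads, 10 min, then plate read.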
JMJD2A Tudor inh: inhibitors of human JMJD2A Tudor domain; O75164; AlphaScreen JMJD2A-Tudor / H3K4me3 peptide binding; Potency, µM (series often up to 114 µM), for the others: top-dose activity change, negative = inhibition, actives largely listed as inhibitors; 4.4% of 390,000 active; further: on the % scale 0 is the no-effect control and ±100 the full control effect; nearly all actives have a fitted effect of over 50% in size
HP1b binding inh: blocks HP1-beta chromodomain binding to methylated histone tails; P83916; 0.56% of 390,000 active; AID 540317; AlphaScreen HP1-beta / biotin-H3K9me3 peptide binding; Potency, µM (titrated, usually from 114 µM), without a hit: at the highest dose activity change, negative = inhibition, hits mostly inhibitors; further: nearly all actives have a fitted effect of over 70% in size
Target sequence (P83916 whole entry, looked up): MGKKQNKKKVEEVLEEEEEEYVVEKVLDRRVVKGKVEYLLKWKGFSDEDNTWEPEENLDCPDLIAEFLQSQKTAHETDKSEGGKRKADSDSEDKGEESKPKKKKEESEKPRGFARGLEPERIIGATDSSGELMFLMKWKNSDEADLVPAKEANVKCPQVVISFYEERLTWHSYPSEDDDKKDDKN
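AlphaScreen: HP1-beta (50 nM) preformed 30 min with biotin-H3(1-18)K9me3 peptide (50 nM) in PBS pH 7.4, 0.01% Tween-20. Compound added for 30 min at RT, then streptavidin donor/nickel chelate acceptor beads (10 ug/mL) for 30 min.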
An asterisk follows results filed as active; ? = inconclusive; · = not tested or not shown; ! = not confirmed by another sample; [ ] = another dose, or the depositor's remark. Shown are actives, neighbours in structure and some others; about 12% of the full set was active somewhere. The call rests on the fitted dose curve; in most records, active means well fitted curve in the direction sought with a large enough effect; inconclusive means small, poorly fitted or top-dose-only effect, or another doubt; inactive means no such curve, though single readings can be large; an effect the other way counts as inactive or inconclusive. Potency means the concentration at half of the fitted maximal effect.

SMILES	BAZ2B block	Sfp PPTase inh	L3MBTL1 inh	G9a block	JMJD2A Tudor inh	HP1b binding inh
CCCC(C)(COC(N)=O)COC(=O)NC1CC1 (centres undefined)	·	21.1%	·	-42.5%[12.7 µM]	·	·
Cc1ccc(N2C(=O)NC(=O)C3(Cc4ccccc4N4CCCC43)C2=O)cc1 (centres undefined)	-1.5%	?	-3.3%	8.91µM*	-27.0%	33.0%
COc1ccccc1-n1c(-c2ccco2)n[nH]c1=S	-1.0%	-24.4%	·	22.4µM*	22.4µM*	27.8%
Cc1cccc2c1=NC(=O)/C(=C/c1c(O)[nH]c(=O)[nH]c1=O)C=2	?	50.1µM*	-4.5%	10µM*	-20.5%	9.2%
Cc1cccc(-n2c(-c3cccs3)nc3ccccc3c2=O)c1	79.4µM*	4.2%	?	0.1%[59 µM]	?	12.7%
COC(=O)C(O)(c1ccc(NC(=S)NC(=O)c2ccc(Cl)cc2Cl)c(C)c1)C(F)(F)F (centres undefined)	-35.3%	-27.4%	-2.1%	1.5%[59 µM]	79.4µM*	-19.6%
CCOc1ccc(CN(CCc2ccc3c(c2)OCO3)Cc2cc(OC)ccc2O)cc1	?	·	·	3.16µM*	22.4µM*	?
C=CC[N+](C)(C)c1ccc(CCC(=O)CCc2ccc([N+](C)(C)CC=C)cc2)cc1	-13.3%	·	-7.3%	15.8µM*	-3.6%	29.4%
CC1(C)C(O)CC(O)[C@]2(C)C1CC(=O)[C@]1(C)C2CC[C@@]2(C)C(c3ccoc3)OC(=O)C3OC321 (some centres undefined)	·	11.2%	·	0.5%[2.33 µM]	·	·
CCOc1cc2c(cc1OCC)-n1cccc1C(c1cccc(OCC)c1O)NC2 (centres undefined)	?	-7.6%	·	44.7µM*	44.7µM*	?
CN1CCC(OC(=O)Cc2ccccc2)CC1	-4.4%	15.1%	-8.3%	-10.2%	-10.8%	50.2%
CC1Cc2c(cnc3c2CN(C)CC3)CO1 (centres undefined)	·	-24.3%	·	·	·	·
Cc1cc(/C=C2\C(=O)NC(=O)N(c3cccc(Br)c3)C2=O)c(C)n1C	3.7%	1.7%	-1.1%	21.7%[59 µM]	-11.3%	25.6%
CN(Cc1ccccc1)C(=C(Cl)Cl)/C(=C1/NCCN1Cc1ccc(Cl)nc1)[N+](=O)[O-]	-10.0%	9.9%	·	50.1µM*	-26.2%	13.9%
CC/C=C\C/C=C\C/C=C\C/C=C\C/C=C\CCCC(=O)NCCO	·	-6.1%	·	·	·	·
Cc1cnc2c(C(=O)O)c(Cl)ccc2c1	·	1.0%	·	·	·	·
Cn1nc(-c2ccc(C(=O)Nc3ccc(OC(F)(F)F)cc3)cc2)c2ccccc2c1=O	2.4%	·	·	-4.7%[59 µM]	0.0%	45.5%
CCOc1ccc2nc(NC(=O)c3cccn(Cc4ccccc4C)c3=O)sc2c1	1.2%	·	·	9.5%[59 µM]	4.2%	32.1%[57 µM]
CN1C(=O)N(C)C(=O)C2(Cc3ccccc3N3CCCC32)C1=O (centres undefined)	-6.0%	-8.5%	-6.3%	10.9%[12.7 µM]	-20.4%	26.9%
c1ccc(-c2ccc(C(c3ccccc3)n3ccnc3)cc2)cc1 (centres undefined)	25.1µM*	?	-18.9%	?	25.1µM*	-27.9%
Brc1ccc2[nH]cc(/C=N/N3CCCCC3)c2c1	44.7µM*	-3.9%	-3.2%	?	50.1µM*	?
O=C1NCCOC(=O)[C@@H](Cc2ccc(F)cc2)CC/C=C/C[C@H]1CC(=O)N(CCO)Cc1ccccc1	·	·	5.0%	·	-13.7%	39.0%
CC(C)[C@H](NC(=O)[C@H](CCC(=O)O)NC(=O)[C@H](Cc1ccccc1)NC(=O)[C@@H](C)NC(=O)[C@@H](N)Cc1ccc(O)cc1)C(=O)N[C@H](C(=O)NCC(N)=O)C(C)C	·	8.3%	·	·	·	·
CN1Cc2c(ccc3c2OCO3)C2C(O)Cc3cc4c(cc3C21)OCO4 (centres undefined)	·	30.5%	·	·	·	·
C[C@H](NC(=O)[C@@H](N)Cc1ccc(O)cc1)C(=O)N[C@@H](Cc1ccccc1)C(=O)NCC(=O)N[C@@H](Cc1ccc(O)cc1)C(=O)N1CCC[C@H]1C(=O)N[C@@H](CO)C(N)=O	·	20.7%	·	27.6%[59 µM]	·	·
SMILES	BAZ2B block	Sfp PPTase inh	L3MBTL1 inh	G9a block	JMJD2A Tudor inh	HP1b binding inh
O=C1CC(=O)N(c2ccccc2F)C(=O)N1	-2.7%	?	·	?	-8.4%	25.8%
C[N+]1(CC(COCc2ccccc2)OC(=O)Cc2ccccc2)CCOCC1 (centres undefined)	-6.4%	14.9%	5.9%	8.91µM*	?	-18.1%
NC1C=CC=C(C(=O)O)C1 (centres undefined)	·	-19.7%	·	3.16µM*	-20.9%	31.3%
C[n+]1cc(P(=S)(c2ccccc2)c2ccccc2)n2ccccc21	·	·	·	·	10.9%	·
CCc1ccc(N2C(=O)NC(=O)/C(=C/c3cccn3CCOc3ccc(C)cc3)C2=O)cc1	?	0.3%	-17.1%	21.9%[59 µM]	-4.2%	35.8%
O=C1C(Cl)=CC(=Nc2ccc(O)cc2)C=C1Cl	31.6µM*	?	-28.0%	?	44.7µM*	14.1µM*
CC1CCN(CC(=O)c2ccc3c(c2)OCCO3)CC1	·	?	10.1%	4.47µM*	5.01µM*	?
O=C1CC(=O)N(c2ccc(Cl)cc2Cl)C(=O)N1	-0.9%	1.9%	-0.7%	44.7µM*	-26.2%	2.1%
CCn1cc(C=C2C(=O)NC(=O)NC2=O)c2ccccc21	1.0%	-9.3%	·	-7.5%	-22.1%	16.1%[57 µM]
c1ccc(C(c2ccccc2)c2cccnc2)cc1	·	·	·	·	6.9%	12.6%[57 µM]
COc1cc(Cn2c(=O)oc3ccc(C)cc32)ccc1OC(C)C	22.3%	5.2%	16.2%[11.4 µM]	12.8%[59 µM]	-0.8%[57.1 µM]	90.2%
C[C@@H]1OC=C2[C@@H](O)[C@H]3O[C@H]3C(=O)[C@@]23[C@H]1[C@H]1C2=C([C@@H](O)[C@H]4O[C@@H]4C2=O)[C@@H]3O[C@@H]1C	·	22.5%	·	·	·	·
CN1CC=C(c2c[nH]c3ccccc23)CC1	4.5%	9.9%	31.6µM*	6.6%[59 µM]	-15.6%	13.2%
COc1cc(OC)c(OC)cc1CN1CCN(C(=O)COc2ccc3ccccc3c2)CC1	44.7µM*	-21.0%	·	10µM*	3.16µM*	50.1µM*
CC[n+]1c(/C=C/C=C/c2ccc(N(C)C)cc2)sc2ccccc21	35.5µM*	?	?	39.8µM*	50.1µM*	?
N[C@@H](Cc1c[nH]c2ccccc12)c1nnc(SCc2ccccc2)o1	?	5.1%	-0.8%	·	-29.7%	1.6%
C[N+](C)(C)CCOC(=O)C(O)(c1ccccc1)c1ccccc1	·	6.9%	·	?	·	·
O[C@@H]1CCCN2C[C@@H](O)[C@@H](O)C12 (some centres undefined)	·	17.1%	·	38.9%[59 µM]	·	·
Cc1ccc(S(=O)(=O)NCCC(=O)Nc2ccc(Cl)cc2C(=O)c2ccccc2)cc1	-37.1%	2.7%	-15.2%	4.6%[59 µM]	-26.5%	21.6%
Cn1ccnc1P(=S)(c1nccn1C)N1CCOCC1	?	?	-2.3%	?	35.5µM*	?
Cn1c(=O)c2[nH]cnc2n(C)c1=O	?	56.2µM*!	4.7%	3.36µM*!	-15.1%	-25.5%
NC(=O)C1=CN(C2OC(COP(=O)(O)OP(=O)(O)OC[C@H]3O[C@@H](n4cnc5c(N)ncnc54)[C@H](OP(=O)(O)O)[C@@H]3O)C(O)C2O)C=CC1 (some centres undefined)	·	·	·	10.6µM*	·	·
